The values below come from PubChem BioAssay (NCATS).

Records with an inconclusive call do not appear. Values without a mark were called inactive. The source made the active and inactive calls. Calls follow the shape of the dose curve; as a rule, active = well fitted curve in the direction sought with a large enough effect; inconclusive = small, poorly fitted or top-dose-only effect, or another doubt; inactive = no such curve, though single readings can be large; an effect the other way counts as inactive or inconclusive.

Test [1] in a line: Quantitative highthroughput screen to assess conditional lethalithy of NOMO1 cells grown in RPMI1640 with untreated serum (RPMI+s) (AID 1963876). Also: nearly all actives have a fitted effect of over 35% in size. Also: potency is read from the fitted curve at half-maximal effect.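 As to viability: 100% = DMSO wells and 0% = empty wells without cells.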 The gist of the method: (§1)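 Each medium arm—HPLM with 10% dialyzed FBS, or RPMI1640 with 5 mM glucose and 10% untreated or dialyzed FBS—was screened against an 11-point, 3-fold compound titration for 48 h at 37 °C, with CellTiter-Glo luminescence as endpoint.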

The nature of test [2]: Quantitative highthroughput screen to assess conditional lethalithy of NOMO1 cells grown in RPMI1640 with dialyzed fetal bovine serum (RPMI+ds) (AID 1963877). Also: nearly all actives have a fitted effect of over 30% in size. Also: potency is read from the fitted curve at half-maximal effect.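 As to viability: series mostly up to about 46 µM; 100% = DMSO control wells and 0% = empty wells.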 The gist of the method:
as §1

Test [3] can be described thus: Quantitative highthroughput screen to assess conditional lethalithy of NOMO1 cells grown in Human Plasma-Like Medium with dialyzed fetal bovine serum (HPLM+ds) (AID 1963878). Also: nearly all actives have a fitted effect of over 35% in size. Also: potency is read from the fitted curve at half-maximal effect.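 As to viability: 100% = DMSO wells and 0% = empty wells on each plate.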 The gist of the method:
as §1

Test [4] can be described thus: Quantitative highthroughput screen to assess conditional lethalithy of P12 Ichikawa cells grown in Human Plasma-Like Medium with dialyzed fetal bovine serum (HPLM+ds) (AID 1963879). Also: nearly all actives have a fitted effect of over 35% in size. Also: potency is read from the fitted curve at half-maximal effect. As to viability: series mostly up to about 46 µM. Conditions: Potency: viability. The gist of the method: as §1
A short description of test [5]: Quantitative highthroughput screen to assess conditional lethalithy of P12 Ichikawa cells grown in RPMI1640 with dialyzed fetal bovine serum (RPMI+ds) (AID 1963880). Also: nearly all actives have a fitted effect of over 35% in size. Also: potency is read from the fitted curve at half-maximal effect.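 As to viability: 100% = DMSO wells and 0% = empty wells on each plate.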 Conditions: Potency: P12-Ichikawa viability. Put shortly: as §1
The nature of test [6]: Quantitative highthroughput screen to assess conditional lethalithy of P12 Ichikawa cells grown in RPMI1640 with untreated serum (RPMI+s) (AID 1963881). Also: nearly all actives have a fitted effect of over 35% in size. Also: potency is read from the fitted curve at half-maximal effect.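 As to viability: series mostly up to about 46 µM; 100% = DMSO wells and 0% = empty wells without cells.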 Conditions: Potency: viability. Put shortly:
as §1

The nature of test [7]: Quantitative highthroughput screen to assess conditional lethalithy of SEM cells grown in Human Plasma-Like Medium with dialyzed fetal bovine serum (HPLM+ds) (AID 1963882). Also: nearly all actives have a fitted effect of over 35% in size. Also: potency is read from the fitted curve at half-maximal effect. As to viability: series mostly up to about 46 µM. Put shortly: as §1
A short description of test [8]: Quantitative highthroughput screen to assess conditional lethalithy of SEM cells grown in RPMI1640 with unreated serum (RPMI+s) (AID 1963883). Also: nearly all actives have a fitted effect of over 35% in size. Also: potency is read from the fitted curve at half-maximal effect.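 As to viability: 100% = DMSO wells and 0% = empty wells without cells.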 The gist of the method: as §1
Test [9] can be described thus: Quantitative highthroughput screen to assess conditional lethalithy of SEM cells grown in RPMI1640 with dialyzed fetal bovine serum (RPMI+ds) (AID 1963884). Also: nearly all actives have a fitted effect of over 35% in size. Also: potency is read from the fitted curve at half-maximal effect.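 As to viability: series mostly up to about 46 µM; 100% = DMSO control wells and 0% = empty wells without cells.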 Put shortly:
as §1

The nature of test [10]: Cellular viability qHTS for adrenocortical cancer (ACC) cell line SW-13 (AID 1963989).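 Also: cells grown in serum-free medium with ITS supplement; % is scaled to controls: 0 for no effect and ±100 for the full control effect; nearly all actives have a fitted effect of over 65% in size.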 The note with it: SW-13 ACC cells viability, CellTiter-Glo, 48 h; activity (max response): active compounds read low. Put shortly:
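Luminescent ATP read-out (CellTiter-Glo, 20 min at room temperature) measured metabolically competent SW-13 cells after 48 h compound treatment. Final concentrations spanned up to 46 uM; bortezomib served as positive control.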
(Quantitative high-throughput screening tests each substance at several concentrations.)

Consider `O=C(O)C(=O)Nc1cccc(C2=NN=N[N]2)c1`, for which the Potency result in test [1], in test [2], in test [3], in test [4], in test [5] and in test [6] was “inactive” in each case. The Potency entry in test [7], in test [8] and in test [9] was “inactive” throughout.
Turning to `O=C1CCc2cc(OCCCCc3nnnn3C3CCCCC3)ccc2N1`, the Potency result in test [1], in test [2], in [3], in test [4], in test [5] and in test [6] was “inactive” throughout. Further, the Potency result in [7], in [8] and in [9] was “inactive” throughout.
As for `COc1cccc2c1C(=O)c1c(O)c3c(c(O)c1C2=O)C[C@@](O)(C(=O)CO)C[C@H]3O[C@H]1C[C@H](N)[C@H](O)[C@H](C)O1`, the Potency in test [1] is 2960 nM (active); in test [2], 2960 nM (active); in [3] it was 2350 nM (active); in test [4], 1660 nM (active); in test [5], 2090 nM (active); in [6], 1320 nM (active). For the same compound, the Potency was 469 nM (active) in test [7], 418 nM (active) in [8] and 372 nM (active) in [9].
Consider `COC(=O)[C@]12CCC(C)(C)C[C@@H]1[C@@H]1C(=O)C=C3[C@@]4(C)C=C(C#N)C(=O)C(C)(C)[C@@H]4CC[C@@]3(C)[C@]1(C)CC2`, for which the Potency in [1] is 9350 nM (active); in test [2] it was 8330 nM (active); in [3], 9350 nM (active); in [4], 9350 nM (active); in test [5], 8330 nM (active); in test [6] it was 9350 nM (active). Moreover, the Potency in test [7] is 7430 nM (active); in [8], 9350 nM (active); in test [9], 6620 nM (active).
On to `CCOc1cc2ncc(C#N)c(Nc3ccc(OCc4ccccn4)c(Cl)c3)c2cc1NC(=O)C=CCN(C)C`, for which the Potency in test [1] is 526 nM (active); in test [2], 935 nM (active); in test [3], 332 nM (active); in test [4], 590 nM (active); in test [5], 1050 nM (active); in test [6] it was 1050 nM (active). The results for the Potency in test [7], in test [8] and in test [9] were 332 nM (active), 148 nM (active) and 296 nM (active), respectively.
As to `CN1CC(=O)N2C(Cc3c([nH]c4ccccc34)[C@H]2c2ccc3c(c2)OCO3)C1=O` (stereo partly specified), the Potency entry in [1], in test [2], in test [3], in [4], in test [5] and in test [6] was “inactive” in each case. In addition, the Potency entry in test [7], in [8] and in [9] was “inactive” each time.
`CN[C@@H]1[C@@H](O)[C@@H](O[C@@H]2[C@@H](O)[C@H](O[C@H]3O[C@H](CN)[C@@H](O)[C@H](O)[C@@H]3O)[C@@H](N)C[C@@H]2NC(=O)[C@@H](O)CN)OC[C@]1(C)O`: the Potency entry in test [1], in test [2], in [3], in [4], in test [5] and in test [6] was “inactive” throughout. The Potency entry in test [7], in [8] and in test [9] was “inactive” each time.
With `OC(CN1CCN(c2cccc(Cl)c2)CC1)C(c1ccccc1)c1ccccc1` (stereo unspecified), the Potency in test [1] was 935 nM (active); in test [2] it was 1050 nM (active); in test [3] it was 148 nM (active); in test [4], 132 nM (active); in test [5], 743 nM (active); in test [6] it was 935 nM (active). Also, the Potency in [7] is 833 nM (active); in test [8], 148 nM (active); in [9], 166 nM (active).
As to `COc1ccc2c(c1)CC[C@H]1[C@@H]2CC[C@]2(C)[C@@H](NCCCCCCN3C(=O)C=CC3=O)CC[C@H]12`, the Potency result in [1], in [2], in [3], in [4], in test [5] and in test [6] was “inactive” each time. Besides, the Potency result in test [7], in test [8] and in test [9] was “inactive” each time.
As to `CC(C=CC(=O)NO)=C[C@@H](C)C(=O)c1ccc(N(C)C)cc1`, the Potency is 2090 nM (active) in [1]; 1870 nM (active) in test [2]; 1660 nM (active) in test [3]; 1480 nM (active) in test [4]; 1180 nM (active) in [5]; 1180 nM (active) in test [6]. In addition, the Potency in test [7] is 590 nM (active); in test [8], 662 nM (active); in test [9], 590 nM (active).
As to `C[C@H](Cn1cnc2c(N)ncnc21)OCP(=O)(O)O`, the Potency result in test [1], in test [2], in test [3], in test [4], in test [5] and in test [6] was “inactive” in each case. In addition, the Potency result in test [7], in [8] and in test [9] was “inactive” each time.
In the case of `CC(=NNC(=S)N1CCC1)c1ccccn1`, the Potency was 8.3 nM (active) in [1]; 5.3 nM (active) in [2]; 4.7 nM (active) in test [3]; 5.3 nM (active) in test [4]; 6.6 nM (active) in [5]; 5.9 nM (active) in test [6]. Besides, the Potency in [7] was 2.6 nM (active); in test [8] it was 3.3 nM (active); in [9] it was 2.1 nM (active).
Take `NC(=O)c1ccc(-c2nc(-c3ccc4c(c3)OCCO4)c(-c3ccccn3)[nH]2)cc1`: the Potency result in [1], in test [2], in [3], in test [4], in test [5] and in test [6] was “inactive” in each case. Also, the Potency entry in test [7], in test [8] and in test [9] was “inactive” throughout. In addition, the activity (max response) in [10] is -9.07%.
As to `CN(C)CCCC1(c2ccc(F)cc2)OCc2cc(C#N)ccc21` (stereo unspecified), the Potency entry in test [1], in [2], in [3], in test [4], in test [5] and in test [6] was “inactive” in each case. In addition, the Potency entry in test [7], in [8] and in [9] was “inactive” each time.
As for `C[C@]12CC[C@@H]3c4ccc(O)cc4CC[C@H]3[C@H]1C[C@@H](O)[C@H]2O`, the Potency result in [1], in test [2], in test [3], in test [4], in [5] and in [6] was “inactive” each time. For the same compound, the Potency entry in [7], in test [8] and in test [9] was “inactive” throughout.
Regarding `O=c1c(-c2ccc(O)cc2)coc2cc(O)ccc12`, the Potency result in test [1], in test [2], in test [3], in [4], in test [5] and in [6] was “inactive” each time. In addition, the Potency result in [7], in test [8] and in test [9] was “inactive” each time. Besides, the activity (max response) in test [10] is -14.3%.
